In the supplement of paper PMC10849652:
Targets with a hit are over-represented here; the source holds about 7,900 in all. About 0.6% of all pairs of compound and target were hits.

How the values were obtained:
Assay in all cases: log2 fold change, soluble protein after heating vs DMSO (PISA); higher = thermal stabilisation; K562 cells, 10 uM, 30 min; active = over 0.2 and 3.5 SD of the protein, either way, in both replicates (recomputed)
bafetinib = compound: Cc1ccc(NC(=O)c2ccc(CN3CC[C@H](N(C)C)C3)c(C(F)(F)F)c2)cc1Nc1nccc(-c2cncnc2)n1 [bafetinib]
Summary of the method: (§1)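 Soluble protein was defined as the supernatant after 21,000xg for 90 min. It came from K562 cells at 2×10^6 cells/mL given 10 μM compound for 30 min, heated in aliquots for 3 min across 48°C-58°C, pooled, and extracted in PBS with 0.5% NP-40 at 4°C, and was quantified by TMTpro 16plex LC-MS/MS with equalised channel sums. Thermal stability against control samples, from duplicates, is reported as log2 fold change.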

[1] = compound: Cc1cccc(CC(=O)N2CCc3c2ccc(-c2cn(C)c4ncnc(N)c24)c3F)n1
Summary of the method: as §1

nilotinib = compound: Cc1cn(-c2cc(NC(=O)c3ccc(C)c(Nc4nccc(-c5cccnc5)n4)c3)cc(C(F)(F)F)c2)cn1 [nilotinib]
Summary of the method: as §1

[2] = compound: Cc1nc(Nc2n[nH]c3c2CN(C(=O)N[C@H](CN(C)C)c2ccccc2)C3(C)C)c2sccc2n1
Summary of the method: as §1

dasatinib = compound: Cc1nc(Nc2ncc(C(=O)Nc3c(C)cccc3Cl)s2)cc(N2CCN(CCO)CC2)n1 [dasatinib]
Summary of the method: as §1

[3] = compound: Cc1ncc(-c2ccnc(Nc3ccc(S(C)(=O)=O)cc3)n2)n1C(C)C
Summary of the method: as §1

[4] = compound: Cn1cc(-c2ccc3c(c2)CCN3C(=O)Cc2cccc(C(F)(F)F)c2)c2c(N)ncnc21
Summary of the method: as §1

[5] = compound: Cn1cc(-c2ccc3nnc(C(F)(F)c4ccc5ncccc5c4)n3n2)cn1
Summary of the method: as §1

tipifarnib = compound: Cn1cncc1[C@@](N)(c1ccc(Cl)cc1)c1ccc2c(c1)c(-c1cccc(Cl)c1)cc(=O)n2C [tipifarnib]
Summary of the method: as §1

mubritinib = compound: FC(F)(F)c1ccc(/C=C/c2nc(COc3ccc(CCCCn4ccnn4)cc3)co2)cc1 [mubritinib]
Summary of the method: as §1

[6] = compound: NC(=O)Nc1cc(-c2cccc(F)c2)sc1C(=O)N[C@H]1CCCNC1
Summary of the method: as §1

[7] = compound: NC(=O)c1cnc(N[C@@H]2CCCC[C@@H]2N)nc1Nc1cccc(-n2nccn2)c1
Summary of the method: as §1

[8] = compound: NC1(c2ccc(-c3nc4ccn5c(=O)[nH]nc5c4cc3-c3ccccc3)cc2)CCC1
Summary of the method: as §1

[9] = compound: NCC(=O)Nc1ccc(-n2nc(C(F)(F)F)cc2-c2ccc3c(ccc4ccccc43)c2)cc1
Summary of the method: as §1

entinostat = compound: Nc1ccccc1NC(=O)c1ccc(CNC(=O)OCc2cccnc2)cc1 [entinostat]
Summary of the method: as §1

vorinostat = compound: O=C(CCCCCCC(=O)Nc1ccccc1)NO [vorinostat]
Summary of the method: as §1

citarinostat = compound: O=C(CCCCCCNC(=O)c1cnc(N(c2ccccc2)c2ccccc2Cl)nc1)NO [citarinostat]
Summary of the method: as §1

silmitasertib = compound: O=C(O)c1ccc2c(c1)nc(Nc1cccc(Cl)c1)c1ccncc12 [silmitasertib]
Summary of the method: as §1

[10] = compound: O=C1NC(=O)C(c2cnc3ccccn23)=C1c1cn2c3c(cc(F)cc13)CN(C(=O)N1CCCCC1)CC2
Summary of the method: as §1

[11] = compound: c1cc(OCCN2CCCCC2)cc(-c2n[nH]c3ccc(-c4nnc[nH]4)cc23)c1
Summary of the method: as §1

Measured: log2 fold change

TRAPPC13 isoform 5 (UniProt A5PLN9)
UniProt A5PLN9, sequence (A5PLN9 whole entry, looked up): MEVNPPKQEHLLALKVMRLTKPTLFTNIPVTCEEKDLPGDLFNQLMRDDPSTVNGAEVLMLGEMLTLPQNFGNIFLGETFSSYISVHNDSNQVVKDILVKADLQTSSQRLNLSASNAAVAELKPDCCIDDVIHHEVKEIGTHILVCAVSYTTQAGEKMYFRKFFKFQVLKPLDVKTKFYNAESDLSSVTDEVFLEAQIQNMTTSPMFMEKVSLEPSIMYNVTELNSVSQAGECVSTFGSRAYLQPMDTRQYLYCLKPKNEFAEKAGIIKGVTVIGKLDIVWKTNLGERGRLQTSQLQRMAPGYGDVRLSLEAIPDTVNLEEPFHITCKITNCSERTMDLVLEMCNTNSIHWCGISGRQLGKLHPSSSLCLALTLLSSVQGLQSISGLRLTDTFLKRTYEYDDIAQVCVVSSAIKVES
inactive: bafetinib 0.11 | [1] 0.149 | nilotinib -0.019 | [2] 0 | [3] -0.056 | [4] 0.002 | [5] -0.112 | tipifarnib -0.011 | mubritinib 0.057 | [6] -0.01 | [7] -0.248 | [8] -0.269 | [9] -0.148 | entinostat 0.045 | vorinostat 0.079 | citarinostat 0.136 | silmitasertib 0.017 | [10] -0.016 | [11] -0.13
active: dasatinib -0.346

USP24 (UniProt Q9UPU5)
inactive: bafetinib 0.037 | [1] 0.034 | nilotinib 0.096 | [2] 0.007 | dasatinib -0.098 | [3] 0.09 | [4] 0.144 | [5] 0.105 | tipifarnib -0.072 | mubritinib 0.056 | [6] 0.18 | [7] 0.079 | [8] -0.053 | [9] 0.07 | entinostat -0.095 | vorinostat -0.012 | citarinostat 0.012 | silmitasertib 0.188 | [10] -0.2 | [11] 0.11

TRAPPC2L (UniProt Q9UL33)
UniProt Q9UL33, sequence (Q9UL33 whole entry, looked up): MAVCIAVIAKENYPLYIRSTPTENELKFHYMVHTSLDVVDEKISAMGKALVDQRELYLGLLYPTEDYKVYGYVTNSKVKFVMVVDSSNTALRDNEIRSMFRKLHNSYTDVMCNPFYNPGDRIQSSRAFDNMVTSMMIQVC
inactive: bafetinib -0.042 | [1] -0.02 | nilotinib -0.062 | [2] -0.068 | dasatinib -0.118 | [3] 0.064 | [4] -0.041 | [5] -0.111 | tipifarnib -0.111 | mubritinib 0.013 | [6] 0.005 | [7] -0.025 | [8] -0.126 | [9] 0.054 | entinostat 0.008 | vorinostat 0.068 | citarinostat 0.031 | silmitasertib 0.037 | [10] -0.047 | [11] -0.099

UBE3D (UniProt Q7Z6J8)
inactive: bafetinib -0.036 | [1] -0.047 | nilotinib 0.043 | [2] -0.001 | dasatinib -0.071 | [3] 0.037 | [4] 0.003 | [5] 0.013 | tipifarnib -0.049 | mubritinib 0.009 | [6] -0.019 | [7] 0.012 | [8] -0.004 | [9] 0.027 | entinostat 0.074 | vorinostat 0.056 | citarinostat 0.012 | silmitasertib 0.067 | [10] -0.032 | [11] -0.164

UTP4 (UniProt Q969X6)
UniProt Q969X6, sequence (Q969X6 whole entry, looked up): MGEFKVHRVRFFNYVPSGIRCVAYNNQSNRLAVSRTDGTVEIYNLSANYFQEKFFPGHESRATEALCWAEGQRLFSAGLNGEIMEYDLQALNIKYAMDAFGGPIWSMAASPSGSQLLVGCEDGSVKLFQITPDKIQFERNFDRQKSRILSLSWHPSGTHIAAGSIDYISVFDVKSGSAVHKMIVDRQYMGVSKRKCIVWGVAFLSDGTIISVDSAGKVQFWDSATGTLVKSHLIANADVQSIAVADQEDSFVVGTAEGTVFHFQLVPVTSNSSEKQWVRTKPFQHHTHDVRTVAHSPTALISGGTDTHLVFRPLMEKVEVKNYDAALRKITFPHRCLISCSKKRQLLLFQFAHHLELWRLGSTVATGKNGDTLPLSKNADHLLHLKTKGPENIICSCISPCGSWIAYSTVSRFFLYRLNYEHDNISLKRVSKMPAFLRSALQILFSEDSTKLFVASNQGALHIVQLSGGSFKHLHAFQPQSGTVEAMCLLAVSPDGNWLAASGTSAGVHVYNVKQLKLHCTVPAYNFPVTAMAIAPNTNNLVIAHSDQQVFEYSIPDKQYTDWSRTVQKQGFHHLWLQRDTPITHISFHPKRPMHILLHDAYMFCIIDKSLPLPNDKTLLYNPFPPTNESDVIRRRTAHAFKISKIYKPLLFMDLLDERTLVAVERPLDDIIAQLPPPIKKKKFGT
inactive: bafetinib -0.04 | [1] -0.013 | nilotinib 0.021 | [2] 0.035 | dasatinib 0.039 | [3] 0.143 | [4] -0.042 | [5] -0.014 | tipifarnib 0.058 | mubritinib -0.025 | [6] 0.049 | [7] 0.033 | [8] 0.075 | [9] 0.05 | entinostat -0.037 | vorinostat -0.051 | citarinostat -0.002 | silmitasertib 0.064 | [10] 0.06 | [11] -0.03

VPS50 (UniProt Q96JG6)
inactive: bafetinib 0.017 | [1] 0.088 | nilotinib -0.074 | [2] -0.077 | [3] 0.038 | [4] -0.019 | [5] -0.035 | tipifarnib -0.066 | mubritinib 0.045 | [6] 0.003 | [7] -0.073 | [8] -0.11 | [9] -0.046 | entinostat 0.06 | vorinostat 0.099 | citarinostat 0.068 | silmitasertib 0.06 | [10] 0.037 | [11] 0.003
active: dasatinib -0.257

UBAP1 isoform 4 (UniProt Q9NZ09)
inactive: bafetinib -0.026 | [1] -0.022 | nilotinib -0.082 | [2] -0.15 | dasatinib -0.086 | [3] 0.009 | [4] 0.015 | [5] -0.015 | tipifarnib -0.131 | mubritinib 0.084 | [6] -0.035 | [7] -0.005 | [8] -0.052 | [9] 0.002 | entinostat -0.027 | vorinostat -0.019 | citarinostat 0.193 | silmitasertib 0.064 | [10] -0.032 | [11] -0.049

UCHL5 (UniProt Q9Y5K5)
UniProt Q9Y5K5, sequence (Q9Y5K5 whole entry, looked up): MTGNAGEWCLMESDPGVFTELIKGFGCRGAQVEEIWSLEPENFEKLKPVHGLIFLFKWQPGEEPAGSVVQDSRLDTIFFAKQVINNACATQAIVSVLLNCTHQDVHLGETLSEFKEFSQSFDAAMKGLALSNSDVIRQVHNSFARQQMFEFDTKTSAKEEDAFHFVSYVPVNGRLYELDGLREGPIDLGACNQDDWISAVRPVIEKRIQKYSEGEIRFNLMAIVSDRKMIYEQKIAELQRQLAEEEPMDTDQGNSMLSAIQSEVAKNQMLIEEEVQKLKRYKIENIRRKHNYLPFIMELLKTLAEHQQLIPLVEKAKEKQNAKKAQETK
inactive: bafetinib 0.014 | [1] 0.045 | nilotinib -0.06 | [2] -0.071 | dasatinib -0.152 | [3] 0.007 | [4] 0.012 | [5] 0 | tipifarnib -0.093 | mubritinib -0.001 | [6] -0.003 | [7] -0.029 | [8] -0.124 | [9] -0.045 | entinostat 0.048 | vorinostat 0.063 | citarinostat 0.08 | silmitasertib 0.04 | [10] -0.084 | [11] -0.026

WDR41 (UniProt Q9HAD4)
inactive: bafetinib -0.139 | [1] 0.169 | nilotinib 0 | [2] -0.076 | dasatinib -0.082 | [3] -0.017 | [4] 0.012 | [5] -0.003 | tipifarnib 0.023 | mubritinib 0.071 | [6] 0 | [7] -0.005 | [8] -0.173 | [9] -0.005 | entinostat 0.038 | vorinostat 0.091 | citarinostat 0.036 | silmitasertib 0.031 | [10] -0.11 | [11] -0.07

XPOT (UniProt O43592)
UniProt O43592, sequence (O43592 whole entry, looked up): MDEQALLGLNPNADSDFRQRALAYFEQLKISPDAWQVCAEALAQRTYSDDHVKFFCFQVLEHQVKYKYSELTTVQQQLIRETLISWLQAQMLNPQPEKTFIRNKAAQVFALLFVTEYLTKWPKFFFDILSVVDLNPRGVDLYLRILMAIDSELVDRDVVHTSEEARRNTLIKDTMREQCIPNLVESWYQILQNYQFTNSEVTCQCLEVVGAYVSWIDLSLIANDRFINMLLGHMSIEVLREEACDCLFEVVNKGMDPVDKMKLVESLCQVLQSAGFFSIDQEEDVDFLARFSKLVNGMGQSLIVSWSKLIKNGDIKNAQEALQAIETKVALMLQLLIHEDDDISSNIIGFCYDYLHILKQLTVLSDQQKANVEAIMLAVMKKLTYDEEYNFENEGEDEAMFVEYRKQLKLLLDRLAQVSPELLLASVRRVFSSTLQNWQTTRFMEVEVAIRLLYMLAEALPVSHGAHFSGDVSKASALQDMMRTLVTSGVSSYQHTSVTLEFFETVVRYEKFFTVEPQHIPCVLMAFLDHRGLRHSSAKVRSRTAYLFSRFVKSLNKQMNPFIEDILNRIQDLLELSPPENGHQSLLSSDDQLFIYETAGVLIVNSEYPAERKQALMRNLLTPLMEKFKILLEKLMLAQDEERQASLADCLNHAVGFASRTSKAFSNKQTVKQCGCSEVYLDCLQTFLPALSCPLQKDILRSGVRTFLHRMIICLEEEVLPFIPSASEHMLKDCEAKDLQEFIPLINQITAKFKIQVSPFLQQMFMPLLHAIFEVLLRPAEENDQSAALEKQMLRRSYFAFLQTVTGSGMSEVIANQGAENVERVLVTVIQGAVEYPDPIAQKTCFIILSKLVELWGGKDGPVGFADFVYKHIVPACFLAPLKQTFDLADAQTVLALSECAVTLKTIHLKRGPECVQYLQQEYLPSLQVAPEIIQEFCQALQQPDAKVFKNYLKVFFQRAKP
inactive: bafetinib -0.014 | [1] 0.013 | nilotinib -0.083 | [2] -0.012 | dasatinib -0.13 | [3] 0.083 | [4] -0.075 | [5] 0.066 | tipifarnib -0.173 | mubritinib 0.077 | [6] -0.04 | [7] -0.103 | [8] -0.241 | [9] -0.061 | entinostat 0.063 | vorinostat 0.031 | citarinostat 0.069 | silmitasertib 0.134 | [10] 0.057 | [11] -0.047

UFL1 (UniProt O94874)
inactive: bafetinib 0.032 | [1] 0.018 | nilotinib -0.119 | [2] -0.009 | dasatinib -0.165 | [3] 0.083 | [4] -0.013 | [5] -0.007 | tipifarnib -0.052 | mubritinib 0.062 | [6] -0.06 | [7] -0.013 | [8] -0.107 | [9] -0.066 | entinostat 0.059 | vorinostat 0.074 | citarinostat 0.063 | silmitasertib 0.029 | [10] -0.013 | [11] -0.048

VPS33A (UniProt Q96AX1)
UniProt Q96AX1, sequence (Q96AX1 whole entry, looked up): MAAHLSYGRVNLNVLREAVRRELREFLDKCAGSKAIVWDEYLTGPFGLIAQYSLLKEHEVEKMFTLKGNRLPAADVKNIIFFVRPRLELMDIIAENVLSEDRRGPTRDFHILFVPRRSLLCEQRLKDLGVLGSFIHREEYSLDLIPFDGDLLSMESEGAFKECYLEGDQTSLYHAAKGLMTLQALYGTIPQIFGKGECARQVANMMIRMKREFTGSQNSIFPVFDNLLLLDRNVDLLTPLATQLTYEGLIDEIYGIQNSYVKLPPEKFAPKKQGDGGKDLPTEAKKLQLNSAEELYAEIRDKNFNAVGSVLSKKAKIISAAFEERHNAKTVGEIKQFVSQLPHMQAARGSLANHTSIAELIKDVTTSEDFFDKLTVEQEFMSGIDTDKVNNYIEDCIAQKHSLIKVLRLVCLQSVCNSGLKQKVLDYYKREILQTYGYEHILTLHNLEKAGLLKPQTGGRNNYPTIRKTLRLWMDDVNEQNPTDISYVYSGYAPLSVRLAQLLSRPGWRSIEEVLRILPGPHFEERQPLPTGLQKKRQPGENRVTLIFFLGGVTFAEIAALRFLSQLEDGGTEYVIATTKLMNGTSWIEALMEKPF
inactive: bafetinib -0.066 | [1] 0.091 | nilotinib -0.071 | [2] -0.124 | dasatinib -0.123 | [3] -0.039 | [4] -0.019 | [5] -0.094 | tipifarnib -0.064 | mubritinib 0.098 | [6] 0.012 | [7] -0.121 | [8] -0.191 | [9] -0.084 | entinostat 0.05 | vorinostat 0.051 | citarinostat 0.063 | silmitasertib 0.019 | [10] 0.029 | [11] -0.059

UBC (UniProt P0CG48)
UniProt P0CG48, sequence (P0CG48 whole entry, looked up): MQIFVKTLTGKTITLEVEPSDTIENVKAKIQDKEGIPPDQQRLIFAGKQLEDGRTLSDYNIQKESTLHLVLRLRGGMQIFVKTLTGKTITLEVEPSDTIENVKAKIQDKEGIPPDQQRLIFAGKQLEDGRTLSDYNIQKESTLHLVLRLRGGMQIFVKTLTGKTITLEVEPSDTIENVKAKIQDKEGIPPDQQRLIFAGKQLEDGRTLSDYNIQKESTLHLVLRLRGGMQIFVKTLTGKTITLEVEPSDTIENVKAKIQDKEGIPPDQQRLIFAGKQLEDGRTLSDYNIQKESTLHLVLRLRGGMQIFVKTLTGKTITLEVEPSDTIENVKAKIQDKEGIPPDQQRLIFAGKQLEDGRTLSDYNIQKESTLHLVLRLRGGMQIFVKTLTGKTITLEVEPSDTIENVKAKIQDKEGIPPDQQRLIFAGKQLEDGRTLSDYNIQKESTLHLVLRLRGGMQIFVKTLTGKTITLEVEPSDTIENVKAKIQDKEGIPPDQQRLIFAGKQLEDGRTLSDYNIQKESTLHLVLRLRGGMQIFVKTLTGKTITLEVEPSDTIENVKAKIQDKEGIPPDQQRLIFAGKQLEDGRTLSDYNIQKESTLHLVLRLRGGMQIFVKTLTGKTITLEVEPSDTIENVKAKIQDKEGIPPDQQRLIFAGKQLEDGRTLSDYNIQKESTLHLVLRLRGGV
inactive: bafetinib 0.055 | [1] -0.156 | nilotinib 0.116 | [2] 0.013 | dasatinib 0.02 | [3] -0.025 | [4] 0.003 | [5] 0.07 | tipifarnib -0.051 | mubritinib 0.005 | [6] -0.003 | [7] -0.022 | [8] 0.214 | [9] 0.01 | entinostat -0.023 | vorinostat -0.11 | citarinostat -0.13 | silmitasertib -0.076 | [10] -0.117 | [11] -0.068

TRAPPC11 (UniProt Q7Z392)
UniProt Q7Z392, sequence (Q7Z392 whole entry, looked up): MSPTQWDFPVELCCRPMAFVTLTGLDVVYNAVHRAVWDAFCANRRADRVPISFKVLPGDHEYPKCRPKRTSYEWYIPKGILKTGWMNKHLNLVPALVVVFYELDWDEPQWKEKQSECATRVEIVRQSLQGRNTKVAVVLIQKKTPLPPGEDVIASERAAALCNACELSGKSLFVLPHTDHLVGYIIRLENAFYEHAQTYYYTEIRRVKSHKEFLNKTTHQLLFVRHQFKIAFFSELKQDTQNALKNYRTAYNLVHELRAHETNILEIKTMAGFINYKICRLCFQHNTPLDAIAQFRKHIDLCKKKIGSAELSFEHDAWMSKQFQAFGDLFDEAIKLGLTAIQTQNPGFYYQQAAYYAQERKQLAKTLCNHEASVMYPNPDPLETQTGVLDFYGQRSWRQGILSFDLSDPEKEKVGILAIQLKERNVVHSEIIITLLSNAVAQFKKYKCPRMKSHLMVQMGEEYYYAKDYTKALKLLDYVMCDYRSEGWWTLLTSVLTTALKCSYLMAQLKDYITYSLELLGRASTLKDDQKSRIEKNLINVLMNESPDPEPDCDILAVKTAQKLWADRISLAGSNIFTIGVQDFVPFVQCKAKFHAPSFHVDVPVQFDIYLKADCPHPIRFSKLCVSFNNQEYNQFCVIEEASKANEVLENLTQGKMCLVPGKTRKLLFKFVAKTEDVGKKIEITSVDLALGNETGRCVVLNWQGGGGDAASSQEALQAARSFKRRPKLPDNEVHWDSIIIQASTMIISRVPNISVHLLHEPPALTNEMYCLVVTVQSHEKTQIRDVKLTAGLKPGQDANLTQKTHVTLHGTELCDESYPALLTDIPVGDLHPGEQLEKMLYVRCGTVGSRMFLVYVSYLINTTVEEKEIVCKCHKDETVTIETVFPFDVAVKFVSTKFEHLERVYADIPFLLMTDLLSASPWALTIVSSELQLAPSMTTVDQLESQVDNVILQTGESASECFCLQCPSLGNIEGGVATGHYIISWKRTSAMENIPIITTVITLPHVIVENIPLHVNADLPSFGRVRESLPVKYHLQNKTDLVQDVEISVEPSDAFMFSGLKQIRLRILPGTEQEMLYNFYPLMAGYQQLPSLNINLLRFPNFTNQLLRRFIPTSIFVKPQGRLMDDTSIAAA
inactive: bafetinib 0.065 | [1] 0.05 | nilotinib -0.098 | [2] -0.129 | dasatinib -0.159 | [3] 0.01 | [4] -0.04 | [5] -0.03 | tipifarnib -0.06 | mubritinib 0.04 | [6] -0.033 | [7] -0.11 | [8] -0.187 | [9] 0.007 | entinostat 0.011 | vorinostat 0.012 | citarinostat -0.006 | silmitasertib 0.044 | [10] -0.036 | [11] -0.053

WDR4 (UniProt P57081)
inactive: [1] -0.06 | nilotinib 0.009 | [2] 0.005 | dasatinib -0.013 | [3] -0.003 | [4] 0.068 | [5] -0.061 | tipifarnib -0.132 | mubritinib 0.031 | [6] -0.094 | [7] 0.021 | [8] -0.089 | [9] -0.003 | entinostat -0.04 | vorinostat -0.009 | citarinostat 0.046 | silmitasertib -0.038 | [10] -0.161 | [11] -0.011
active: bafetinib 0.455
